# High-throughput results deposited in PubChem BioAssay by National Center for Advancing Translational Sciences (NCATS).
# In the library only some 21% were active in any assay of this set; here they are far more common.
# CHX counter: Cycloheximide Counterscreen for Small Molecule Inhibitors of Shiga Toxin; max response, %; AID 2314, 2010; 300,000 tested, 12% active; cell reporter, cycloheximide protein synthesis inhibition counterscreen; in the data active = max response mostly above about 13%, no sharp cut-off; inactive = mostly below about 14%; also: read at 38.3 µM for the half of the compounds with a filed dose; 0% is about no effect
# NS1 inh: qHTS Assay for Inhibitors of Influenza NS1 Protein Function; Potency, µM (titrated, usually from 46.1 µM), for inactives: at the top dose activity, positive = more growth; 270,000 tested, 0.4% active; AID 2326, 2010; calls by dose curve; also: potency is read from the fitted curve at half-maximal effect; actives are rising curves; nearly all actives have a fitted effect of over 50% in size
#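 Recovery from NS1-induced slow growth read by OD600 in budding yeast switched to galactose assay medium (pH 6.0, -URA) at 1:100 dilution. Compound 23 nl per well; the matching strain lacking NS1 serves as control.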
# Giardia FBPA inh-1: qHTS Assay for Inhibitors of Fructose-1,6-bisphosphate Aldolase from Giardia Lamblia | Potency, µM (titrated, usually from 59.6 µM), for the others: at the highest dose activity, negative = inhibition, hits mostly inhibitors | 290,000 tested, 0.71% active | A8B2U2 | AID 2451, 2010 | purified Giardia FBPA; also: potency is read from the fitted curve at half-maximal effect; % is scaled to controls: 0 for no effect and ±100 for the full control effect; nearly all actives have a fitted effect of over 55% in size
# Target sequence (A8B2U2 whole entry, looked up): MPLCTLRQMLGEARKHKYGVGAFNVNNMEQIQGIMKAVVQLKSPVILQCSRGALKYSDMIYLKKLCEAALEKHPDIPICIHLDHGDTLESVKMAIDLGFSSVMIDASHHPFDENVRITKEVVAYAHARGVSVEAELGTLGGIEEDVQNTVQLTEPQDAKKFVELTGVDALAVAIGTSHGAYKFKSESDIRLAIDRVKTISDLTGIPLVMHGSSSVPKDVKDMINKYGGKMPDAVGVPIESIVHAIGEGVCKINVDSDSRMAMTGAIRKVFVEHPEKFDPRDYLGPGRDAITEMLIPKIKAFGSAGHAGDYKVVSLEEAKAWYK
#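 40 nM FBPA preincubated 10 min at RT with compound (up to 57.5 uM final), then substrate plus GAPDH/TPI/NAD/arsenate coupling and diaphorase/resazurin added. Fluorescence read after 20 min at RT, 525/598 nm.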
# Pf growth 48h: Primary qHTS for delayed death inhibitors of the malarial parasite plastid, 48 hour incubation | P. falciparum luciferase growth in erythrocytes, 48 h | Potency, µM (top dose mostly 28.7 µM), for inactives: top-dose activity change, negative = inhibition, usual class: inhibitors | 310,000 tested, 5.9% active; also: potency is read from the fitted curve at half-maximal effect; % is scaled to controls: 0 for no effect and ±100 for the full control effect
#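 Erythrocytes infected with P. falciparum carrying an integrated firefly luciferase reporter (2% hematocrit, 0.1% parasitemia final) were exposed to compounds in RPMI 1640 with 0.5% Albumax at 37 C, 5% CO2. Growth inhibition was scored as reduced luminescence.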
# Pf growth 96h: Primary qHTS for delayed death inhibitors of the malarial parasite plastid, 96 hour incubation; Potency, µM (top dose mostly 28.7 µM), inactives show top-dose activity change, negative = inhibition, hits mostly inhibitors; P. falciparum luciferase reporter growth, 96 h; AID 504834, 2011; 320,000 tested, 6.9% active; also: potency is read from the fitted curve at half-maximal effect; % is scaled to controls: 0 for no effect and ±100 for the full control effect
#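 Compounds incubated with erythrocytes infected by luciferase-expressing P. falciparum (2% hematocrit, 0.05% parasitemia final) for 96 hours, 37 C in 5% CO2. Growth inhibition scored as decreased luciferase luminescence.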
# Shiga toxin inh: A qHTS for Small Molecule Inhibitors of Shiga Toxin; Vero cells, Shiga toxin protein synthesis inhibition reporter; inhibition, % at 38.7 µM; 290,000 tested, 9.2% active; AID 2315, 2010; in the data active = inhibition mostly above about 28%, no sharp cut-off; inactive = mostly below about 43%; also: 0% is about no effect
# Giardia growth: qHTS Assay for Inhibitors of Fructose-1,6-bisphosphate Aldolase from Giardia Lamblia: Giardia lamblia growth inhibition | shares compounds with Giardia FBPA inh-1 | Giardia lamblia trophozoite growth inhibition | Potency, µM (doses to about 57.5 µM), for the others: at the top dose activity change, negative = inhibition, actives largely listed as inhibitors | 1,500 tested, 5% active | AID 2785, 2010;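 also: potency is read from the fitted curve at half-maximal effect; trophozoites exposed to compound for 48 h at 37 °C; % is scaled to controls: 0 for no effect and ±100 for the full control effect; nearly all actives have a fitted effect of over 70% in size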
# Mammalian tox: qHTS Assay for Inhibitors of Fructose-1,6-bisphosphate Aldolase from Giardia Lamblia: Mammalian cellular toxicity. mammalian cell viability counter-screen, qHTS. Potency, µM (series often up to 57.5 µM), for the others: at the top dose viability change, negative = toxicity, most hits filed as inhibitors. 1,500 tested, 4% active. shares compounds with Giardia FBPA inh-1;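 also: Chinese hamster ovary cells used as mammalian cytotoxicity surrogate; viability measured as cellular ATP by luminescence; potency is read from the fitted curve at half-maximal effect; compound exposure lasted 48 h before reading; % is scaled to controls: 0 for no effect and ±100 for the full control effect; nearly all actives have a fitted effect of over 60% in size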
# Giardia FBPA inh-2: qHTS Assay for Inhibitors of Fructose-1,6-bisphosphate Aldolase from Giardia Lamblia: Primary screen confirmation; 1,500 tested, 5% active; purified Giardia aldolase enzyme activity, qHTS; Potency, µM (top dose mostly 57.5 µM), for inactives: top-dose activity change, negative = inhibition, actives largely listed as inhibitors; shares compounds with Giardia FBPA inh-1; also: potency is read from the fitted curve at half-maximal effect; % is scaled to controls: 0 for no effect and ±100 for the full control effect; nearly all actives have a fitted effect of over 45% in size
# Rabbit aldolase: qHTS Assay for Inhibitors of Fructose-1,6-bisphosphate Aldolase from Giardia Lamblia: Rabbit FBPA Selectivity. Rabbit muscle FBPA enzyme inhibition, selectivity counter-screen. AID 2794, 2010. 1,500 tested, 4% active. Potency, µM (series often up to 57.5 µM), for the others: top-dose activity, negative = inhibition, hits mostly inhibitors. shares compounds with Giardia FBPA inh-1; also: potency is read from the fitted curve at half-maximal effect; % is scaled to controls: 0 for no effect and ±100 for the full control effect; nearly all actives have a fitted effect of over 60% in size
# Target sequence (P00883 whole entry, looked up): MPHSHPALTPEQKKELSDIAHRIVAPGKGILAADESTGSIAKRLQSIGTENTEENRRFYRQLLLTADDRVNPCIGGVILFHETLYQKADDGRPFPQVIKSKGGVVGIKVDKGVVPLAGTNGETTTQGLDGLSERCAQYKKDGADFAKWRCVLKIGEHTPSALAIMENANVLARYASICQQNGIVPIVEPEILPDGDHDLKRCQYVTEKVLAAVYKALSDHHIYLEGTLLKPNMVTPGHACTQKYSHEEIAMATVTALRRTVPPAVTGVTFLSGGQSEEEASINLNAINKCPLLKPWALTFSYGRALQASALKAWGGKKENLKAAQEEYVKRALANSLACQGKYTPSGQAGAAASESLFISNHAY
# GAPDH coupling: qHTS Assay for Inhibitors of Fructose-1,6-bisphosphate Aldolase from Giardia Lamblia: Coupling assay counterscreen confirmation; shares compounds with Giardia FBPA inh-1; GAPDH coupling enzyme counterscreen, biochemical, qHTS; Potency, µM (doses to about 57.5 µM), without a hit: at the highest dose activity change, negative = inhibition, most hits filed as inhibitors; 1,500 tested, 6% active; AID 2795, 2010; also: potency is read from the fitted curve at half-maximal effect; % is scaled to controls: 0 for no effect and ±100 for the full control effect; nearly all actives have a fitted effect of over 55% in size
# The depositor's hits bear a star; ? = inconclusive; . = not tested or not shown; [ ] = remark or other dose. Unless noted, calls follow the shape of the dose curve; as a rule, active = well fitted curve in the direction sought with a large enough effect; inconclusive = small, poorly fitted or top-dose-only effect, or another doubt; inactive = no such curve, though single readings can be large; an effect the other way counts as inactive or inconclusive.
SMILES,CHX counter,NS1 inh,Giardia FBPA inh-1,Pf growth 48h,Pf growth 96h,Shiga toxin inh,Giardia growth,Mammalian tox,Giardia FBPA inh-2,Rabbit aldolase,GAPDH coupling
O=C(NC(=S)Nc1cccnc1)c1ccccc1,28*,-4%,13µM*,65%,14%,71*,-19%,6%,1%,11%,7%
COc1ccccc1OCCn1c(CO)nc2ccccc21,7,-1%,3%,9%,23%,-4,.,.,.,.,.
CN(c1ccccc1)S(=O)(=O)c1ccc(C(=O)Nc2nnc(C3=COCCO3)o2)cc1,-10,0%,11µM*,?,?,-3,?,22%,3%,15%,-9%
Cc1cccc(C)c1NC(=O)CSc1nnc(-c2ccco2)c(-c2ccco2)n1,2,?,7.9µM*,15%,10%,14,0%[10.4 µM],15%,?,-23%,?
Cc1snnc1C(=O)NC(=S)Nc1ccccc1,-2,-8%,13µM*,88%,6%,4,26%,10%,4%,16%,2%
Cc1ccc(/C=N/Nc2cn[nH]c(=O)n2)o1,24*,-7%,18µM*,35%,11%,88*,11%[10.4 µM],4%,-7%,0%,-2%
COc1cc(OC)cc(C(=O)NNC(=S)NC(=O)c2cccnc2)c1,-1,-26%,2µM*,9%,?,14,16µM*,7%,13%,9%,14%
CCOc1ccc(N2CSC3=C(C#N)C(c4ccco4)CC(=O)N3C2)cc1 (stereo unspecified),1,19%,7.9µM*,.,?,-6,44%,-3%,?,?,?
COc1ccc(N(C)S(=O)(=O)c2cccc(C(=O)Nc3nnc(C4CC4)s3)c2)cc1,-1,4%,0%,?,?,-18,.,.,.,.,.
CCc1nnc(N/N=C/c2cccs2)n1N,10,-64%,5µM*,-5%,?,6,?,?,13µM*,13µM*,13µM*
COc1ccccc1/C=C/C(=O)OC(C)CN1CCCCC1 (stereo unspecified),3,13%,-29%,?,?,24,.,.,.,.,.
O=C(O)c1ccc(NC(=S)NC(=O)c2cccnc2)cc1,4,12%,3.5µM*,271%,?,29,-5%[38.3 µM],-14%,8%,15%,8%
COC(=O)c1ccc(NC(=S)NC(=O)c2cccnc2)cc1,-2,8%,7.1µM*,32%,52%,10,-13%[38.3 µM],-22%,1%,10%,5%
COc1ccc(NC(=S)NC(=O)c2cccnc2)cc1,12,-3%,7.9µM*,0%,?,13,22µM*,5%,6%,4%,4%
C=CCOC(=O)CCCCCCCC,.,.,.,28%,30%,.,.,.,.,.,.
CC(OC(=O)Cc1ccc(Br)cc1)C(=O)NC1CCCCC1C (stereo unspecified),6,-7%,.,3%,10%,-36,.,.,.,.,.
O=C(NC(=S)Nc1ccccc1Br)c1cccnc1,10,2%,6.3µM*,-3%,0%,.,?,-9%,-7%,5%,-1%
Cc1cc(C)cc(NC(=O)COc2coc(CN3CCc4ccccc4C3)cc2=O)c1,.,.,.,-1%,?,.,.,.,.,.,.
Cc1nn(CC(=O)Nc2cc(S(=O)(=O)N(C)C)ccc2Cl)c(C)c1[N+](=O)[O-],-4,5%,0%,-7%,?,-8,.,.,.,.,.
O=c1nc(N/N=C/c2ccccn2)cn[nH]1,46*,-11%,0.71µM*,1µM*,-6%[1.15 µM],125*,-25%[38.3 µM],?,8%,-9%,-6%
Cc1ccc(CNC(=O)C2CCC(=O)N(CCc3cccc(F)c3)C2)cc1 (stereo unspecified),-2,-8%,.,11%,96%,-8,.,.,.,.,.
CN(C)c1ccc(C(=O)Nc2nnc(C3=COCCO3)o2)cc1,10,.,18µM*,36%,39%,60,?,9%,-10%,-1%,0%
O=C(c1ccco1)N(c1ccccn1)c1ccccn1,-2,-6%,4%,-1%,.,7,.,.,.,.,.
N/C(=N\OC(=O)c1cc([N+](=O)[O-])ccc1Cl)c1cccnc1,-2,-3%,-7%,13%,1%,21,.,.,.,.,.
O/N=C1/CCc2nonc2/C1=N/O,-6,11%,16µM*,-18%,-12%,-18,8.9µM*,8%,-8%,5%,-19%
SMILES,CHX counter,NS1 inh,Giardia FBPA inh-1,Pf growth 48h,Pf growth 96h,Shiga toxin inh,Giardia growth,Mammalian tox,Giardia FBPA inh-2,Rabbit aldolase,GAPDH coupling
Cc1cc(NC(=O)CON=C(N)CC(=O)Nc2ccccc2Cl)ccc1Br,.,.,.,-8%,?,.,.,.,.,.,.
Cc1csc(NC(=S)NC(=O)c2ccccc2)n1,22*,-17%,7.9µM*,17%,76%,61*,?,50µM*,-5%,-7%,-7%
O=C(N/N=C/c1cccc([N+](=O)[O-])c1)c1ccc(Br)cc1,-4,4%,0%,11%,14%,9,.,.,.,.,.
CN(Cc1ccccc1)C(=O)COC(=O)C1CCN(S(=O)(=O)c2ccc3c(c2)OCCO3)CC1,.,.,.,-6%,-35%,.,.,.,.,.,.
O=C(Nc1nnc(SCC(=O)N2CCOCC2)s1)C1CC(=O)N(c2ccccc2)C1 (stereo unspecified),-3,10%,-2%,-5%,?,3,.,.,.,.,.
CCOC(=O)Cc1csc(NC(=S)NC(=O)c2cccc([N+](=O)[O-])c2)n1,-3,9%,4.5µM*,0%,16%,-6,?,4%,12%,4%,11%
C[C@H](NC(=O)OCc1ccccc1)C(=O)NNC(=O)[C@H](C)NC(=O)OCc1ccccc1,-2,-1%,-1%,-10%,6%,-6,.,.,.,.,.
COc1ccc(CC(=O)c2cc(OC)c(OC)cc2CC(=O)O)cc1OC,-3,13%,2%,-5%,.,38,.,.,.,.,.
